BAZ2B block – qHTS Assay for Inhibitors of BAZ2B. Bromodomain adjacent to zinc finger domain protein 2B (Homo sapiens), Q9UIF8. AlphaScreen BAZ2B-H3K14Ac peptide displacement. Potency, µM (series often up to 114 µM), for inactives: top-dose activity change, negative = inhibition, usual class: inhibitors. actives 4.4% (n = 360,000); further: potency means the concentration at half of the fitted maximal effect; on the % scale 0 is the no-effect control and ±100 the full control effect; nearly all actives have a fitted effect of over 60% in size
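Inhibition is scored as reduced AlphaScreen emission. The BAZ2B/b-H3(5-23)K14Ac complex (50 nM each) in PBS pH 7.4, 0.01% Tween-20 meets compound (up to 110 uM) for 30 min at RT before bead addition.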
G9a block – qHTS Assay for Inhibitors of Histone Lysine Methyltransferase G9a; G9a H3K9 monomethylation, AlphaScreen, 2 h; Potency, µM (top dose mostly 102 µM), inactives show at the top dose activity, negative = inhibition, usual class: inhibitors; actives 8.8% (n = 350,000); further: potency means the concentration at half of the fitted maximal effect; on the % scale 0 is the no-effect control and ±100 the full control effect; nearly all actives have a fitted effect of over 75% in size
Target sequence (Q96KQ7 913-1193 limits assumed): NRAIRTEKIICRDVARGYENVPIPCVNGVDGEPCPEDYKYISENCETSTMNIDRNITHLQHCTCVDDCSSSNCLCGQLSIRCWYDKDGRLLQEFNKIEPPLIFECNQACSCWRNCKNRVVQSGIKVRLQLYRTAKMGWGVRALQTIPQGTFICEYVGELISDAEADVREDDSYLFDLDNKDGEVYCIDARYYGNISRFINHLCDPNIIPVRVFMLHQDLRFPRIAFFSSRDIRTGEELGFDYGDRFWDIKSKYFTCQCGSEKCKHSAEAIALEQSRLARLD
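Methyltransferase reactions run at room temperature for 2 h (20 nM enzyme, 500 nM biotin-H3K9 peptide, 20 uM SAM) after a 15 min compound preincubation; product detected by AlphaScreen beads and anti-H3K9me1 antibody.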
TDP1 block – qHTS Assay for Inhibitors of Tyrosyl-DNA Phosphodiesterase (TDP1); Tyrosyl-DNA phosphodiesterase 1 (Homo sapiens), Q9NUW8; recombinant TDP1, AlphaScreen DNA substrate cleavage; Potency, µM (titrated, usually from 130 µM), inactives show at the top dose activity change, negative = inhibition, hits mostly inhibitors; actives 0.28% (n = 350,000); further: potency means the concentration at half of the fitted maximal effect; on the % scale 0 is the no-effect control and ±100 the full control effect; nearly all actives have a fitted effect of over 40% in size
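E. coli-derived human Tdp1, 1 nM final. Cpd preinc 15 min RT; substrate 15 nM final, 5 min RT; AS bead mix 10 ug/ml final, 10 min RT. Signal loss = tyrosine-FITC cleavage. No-enzyme wells = max signal.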
JMJD2A Tudor – qHTS Assay for Inhibitors of JMJD2A-Tudor Domain | Potency, µM (top dose mostly 114 µM), for inactives: top-dose activity change, negative = inhibition, usual class: inhibitors | AID 504339, 2011 | actives 4.4% (n = 390,000) | AlphaScreen JMJD2A-Tudor / H3K4me3 peptide binding; further: potency means the concentration at half of the fitted maximal effect; on the % scale 0 is the no-effect control and ±100 the full control effect; nearly all actives have a fitted effect of over 50% in size
Sfp inh – qHTS Assay for Inhibitors of Bacillus subtilis Sfp phosphopantetheinyl transferase (PPTase). Potency, µM, for the others: largest response in the series, negative = inhibition, actives largely listed as inhibitors. AID 1490, 2009. actives 3.5% (n = 310,000). Biochemical Sfp PPTase activity, qHTS. 4'-phosphopantetheinyl transferase ffp (Bacillus subtilis), Q9F4F7;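 further: the enzyme is Sfp with the accession as filed and its product quenches rhodamine fluorescence; potency means the concentration at half of the fitted maximal effect; 0% = enzyme reaction without inhibitor and -100% = no enzyme wells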
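Reaction rates are the 30-min fluorescence difference (ex 525, em 598 nm) in wells containing 15 nM Sfp, 5 uM rhodamine-CoA and 12.5 uM BHQ-2-YbbR at pH 7.6 with 10 mM MgCl2.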
HP1b chromo inh – HTS for Inhibitors of HP1-beta Chromodomain Interactions with Methylated Histone Tails | AlphaScreen HP1-beta / biotin-H3K9me3 peptide binding | actives 0.56% (n = 390,000) | Potency, µM (highest dose often 114 µM), inactives show at the highest dose activity change, negative = inhibition, usual class: inhibitors | Chromobox protein homolog 1 (Homo sapiens), P83916 | AID 540317, 2011; further: potency means the concentration at half of the fitted maximal effect; nearly all actives have a fitted effect of over 70% in size
Target sequence (P83916 whole entry, looked up): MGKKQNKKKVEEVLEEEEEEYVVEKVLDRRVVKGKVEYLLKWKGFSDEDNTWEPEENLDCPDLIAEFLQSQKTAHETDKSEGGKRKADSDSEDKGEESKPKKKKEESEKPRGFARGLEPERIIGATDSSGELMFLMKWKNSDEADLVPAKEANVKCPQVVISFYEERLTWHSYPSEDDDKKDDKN
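AlphaScreen: HP1-beta (50 nM) preformed 30 min with biotin-H3(1-18)K9me3 peptide (50 nM) in PBS pH 7.4, 0.01% Tween-20. Compound added for 30 min at RT, then streptavidin donor/nickel chelate acceptor beads (10 ug/mL) for 30 min.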
12-hLO cuvette – Cuvette-Based Assay for Inhibitors of 12-hLO (12-human lipoxygenase): 8HQ Series - Round 1; Potency, µM, most hits filed as inhibitors; actives 60% (n = 35); purified 12-hLO, cuvette UV 234 nm product formation; AID 2163, 2009; shares compounds with BAZ2B block;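 active means compounds that slowed 12-hLO product formation enough to yield a measured IC50 potency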
JMJD2E inh – Inhibitors of Human Jumonji Domain Containing 2E (JMJD2E): 8HQs - Round 1; shares compounds with BAZ2B block; JMJD2E demethylase, FDH-coupled NADH fluorescence (FDH is formaldehyde dehydrogenase); Potency, µM (top dose mostly 57 µM), without a hit: at the highest dose activity, negative = inhibition, actives largely listed as inhibitors; actives 89% (n = 130)
ME-1 prolif – qHTS Assay for Compounds Blocking the Interaction Between CBF-beta and RUNX1 for the Treatment of Acute Myeloid Leukemia: ME-1 cellular proliferation. shares compounds with BAZ2B block. ME-1 cell proliferation, ATP luminescence, 48 h. Potency, µM (highest dose often 56.1 µM), without a hit: at the highest dose activity change, negative = inhibition, usual class: inhibitors. actives 20% (n = 140). AID 504370, 2011
The depositor's hits bear a star; i = inactive; ? = inconclusive; / = no result shown; [ ] = remark or other dose. The list is not random: actives were taken first. Their share in the collection is about 12%. Unless noted, the call rests on the fitted dose curve; in most records, active means well fitted curve in the direction sought with a large enough effect; inconclusive means small, poorly fitted or top-dose-only effect, or another doubt; inactive means no such curve, though single readings can be large; an effect the other way counts as inactive or inconclusive.

SMILES	BAZ2B block	G9a block	TDP1 block	JMJD2A Tudor	Sfp inh	HP1b chromo inh	ME-1 prolif	others
CC(=O)NC(c1ccco1)c1cc(Cl)c2ccc(N(C)C)nc2c1O (stereo not drawn)	50µM*	?	/	/	/	/	/	12-hLO cuvette=i;JMJD2E inh=20µM*
O=C(CSc1ccc(-c2ccccn2)nn1)NCc1ccccc1	18µM*	27%	3%	?	-21%	2%	-18%
CC1=NN(c2ccccc2)C(=O)/C1=C/C=C/c1ccc(N(C)C)cc1	2µM*	2µM*	12%	2.5µM*	-7%	2.5µM*	?
Cc1cccn2c(=O)c(/C=C(\C#N)c3nc4ccccc4n3C)c(Oc3ccc(Cl)cc3)nc12	?	4%[59 µM]	1%	-23%	/	11%	/
NCC(=O)Nc1ccc(Cl)cc1C(=O)c1ccc[nH]1	?	25µM*	12%	-12%	17%	38%	4.9µM*
CN1CCN(Cc2cccc(Oc3ccc(Cl)cc3)c2)CC1	-10%	?	0%	-21%	10%	11%	/
CCOc1ccc(-c2nc(S(=O)(=O)c3ccccc3)c(NC)o2)cc1	1%	53%	2%	-3%	13%	30%	/
CCOc1cc(C(=O)Nc2ccc(NC(=O)c3cc4ccccc4o3)c(OC)c2)cc(OCC)c1OCC	3%	-28%[59 µM]	2%[12.3 µM]	-9%	/	20%	/
C=C1c2cccc(O)c2C(O)=C2C(=O)[C@]3(O)C(O)=C(C(N)=O)C(=O)[C@@H](N(C)C)[C@@H]3[C@@H](O)[C@H]12	3.5µM*	-160%[59 µM]	/	7.1µM*	35µM*	-8%	-24%
CC(C)CCN(C(=O)CCCSc1nc2ccccc2[nH]1)c1c(N)n(Cc2ccccc2)c(=O)[nH]c1=O	3%	?	-12%[0.505 µM]	-21%	/	53%	/
COc1ccc(S(=O)(=O)NCCc2csc(-c3ccc(F)cc3)n2)cc1	8%	25%[59 µM]	-3%	-10%	/	28%[57 µM]	/
CCC(=O)c1ccc(/C=C/c2nc3ccccc3n2C)o1	3%	2%[59 µM]	5%	6%[11.4 µM]	-10%	44%	/
O=C(Cn1c(-c2cccs2)cc2ccccc21)N1CCN(c2ccc(Cl)cc2)CC1	5%	9%[59 µM]	5%	-7%	/	33%	/
OC[C@H]1OC(O)[C@H](O)[C@@H](O)[C@@H]1O (stereo partly drawn)	/	/	5%	/	13%	/	/
CC(C)=CC[C@@H](O)C1=CC(=O)c2c(O)ccc(O)c2C1=O	/	6.3µM*	21%	/	50µM*	/	1.1µM*
COc1ccc(-c2cn[nH]c2-c2ccc(OCc3ccc([N+](=O)[O-])cc3)cc2O)cc1OC	-28%	11%[12.7 µM]	/	?	32%	5%	/
c1ccc(COc2ccc(OCCn3cncn3)cc2)cc1	-18%	3%[59 µM]	2%	-10%	10%	40%	/
O=c1[nH][nH]c(-c2ccccc2)c1C=Nc1ccc(F)cc1F	?	?	4%	-7%	8%	25%	/
CC(=O)N1CCN(S(=O)(=O)c2cccc(C(=O)NC3CC3)c2)CC1	-15%	-44%[12.7 µM]	0%	-12%	/	24%	/
c1cnc2c(c1)ccc1cccnc12	1.6µM*	13µM*	21%[56.1 µM]	7.9µM*	2.5µM*	31%	8.9µM*
CC(=O)NC(c1ccco1)c1cc(Cl)c2cccnc2c1O (stereo not drawn)	32µM*	14%[12.7 µM]	/	/	/	/	/	12-hLO cuvette=3µM*;JMJD2E inh=32µM*
CSCCC(NC(=O)CCNC(=O)c1ccccc1Cl)c1nc2ccccc2[nH]1 (stereo not drawn)	12%	-15%[12.7 µM]	3%	-1%	/	33%	/
Cc1ccc(S(=O)(=O)N2CCN(C(=O)CCn3nc(C)c(C)c3C)CC2)cc1C	1%	26%	4%	-18%	25%	5%	/
COc1ccc2oc(=O)c(C(=O)NCCc3c(C)[nH]c4c(Cl)cccc34)cc2c1	-16%	-2%[59 µM]	3%	-22%	/	28%	/
CC1(C)N([O-])C2=C(CCCC2)[N+]1=O	?	?	-8%	-20%	-2%	-1%	-15%[25.6 µM]
SMILES	BAZ2B block	G9a block	TDP1 block	JMJD2A Tudor	Sfp inh	HP1b chromo inh	ME-1 prolif	others
O=C1C[C@@H](c2ccccc2Cl)N1S(=O)(=O)c1ccccc1[N+](=O)[O-]	/	/	7%	-15%	8%	26%	/
Cc1ccc(C)c(NC(=S)N(CCN(C)C)C(C)c2ccccn2)c1 (stereo not drawn)	/	-4%	5%	-6%	-4%	33%	-4%[25.6 µM]
Cc1nc2ccc(NC(=S)N3CCOCC3)cc2nc1C	-30%	45µM*	3%	-16%	-18%	41%	-14%
CN=c1scc(-c2ccccc2F)n1/N=C/c1ccc(O)c(O)c1O	7.9µM*	13µM*	10%	32µM*	3.2µM*	28µM*	4.5µM*
CCSC1=C(C#N)C(c2ccc(F)cc2)CC(=O)N1 (stereo not drawn)	6%	-13%	1%	-3%	-4%	32%	/
Oc1csc(Cc2nc(-c3ccccc3F)cs2)n1	-3%	?	9%	-22%	-15%	43%	1%[25.6 µM]
CC(Cc1c[nH]c2ccccc12)C(=O)O (stereo not drawn)	45µM*	10µM*	-4%	25µM*	5%	?	-10%[25.6 µM]
CC(=O)NC(c1cc(Cl)c2cccnc2c1O)C1CC1 (stereo not drawn)	32µM*	13%[12.7 µM]	-1%	?	/	84%	/	12-hLO cuvette=3µM*;JMJD2E inh=18µM*
